PubChem BioAssay (Tox21)
Several values for one entry are separate records, joined by “and”; a condition that tells them apart may be missing. Equal entries are not always repeated. A number with no mark means an inactive call. Results filed as inconclusive are left out. Where a call stands in place of a potency, no number is given. Activity calls are given as the source filed them. Unless noted, calls come from the whole dose curve; as a rule, active = well fitted curve in the direction sought with a large enough effect in the repeat runs; inconclusive = weak or mixed curves; inactive = no such curve, though single readings can be large; an effect the other way counts as inactive or inconclusive.

What was measured:
[1] = qHTS assay for small molecule agonists of the p53 signaling pathway - cell viability (AID 651633; calls by dose curve; note: nearly all actives have a fitted effect of over 30% in size; note: potency is the fitted concentration of half-maximal effect)
Summary of the method: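 p53RE-bla cells, seeded at 4,000 per well and rested 5 h at 37 C/5% CO2, received compounds in DMSO for 16 h at 37 C. CellTiter-Glo was then added, and luminescence was read after 30 min at room temperature to gauge cytotoxicity.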

[2] = qHTS assay for small molecules that induce genotoxicity in human embryonic kidney cells expressing luciferase-tagged ATAD5 - cell viability (AID 651634; calls by dose curve; note: nearly all actives have a fitted effect of over 25% in size; note: potency is the fitted concentration of half-maximal effect)
Summary of the method: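 Cytotoxicity counterscreen in HEK293T cells bearing an ATAD5-luciferase reporter: live-cell protease activity measured by CellTiter-Fluor fluorescence after 15.5 hr compound exposure.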

[3] = qHTS assay for small molecule disruptors of the mitochondrial membrane potential - cell viability (AID 720634; calls by dose curve; note: nearly all actives have a fitted effect of over 20% in size; note: potency is the fitted concentration of half-maximal effect)
Summary of the method: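 After overnight attachment at 37 C, HepG2 cells received compound or DMSO vehicle for 1 hr. Viability is then taken from ATP-driven luminescence following a 30 min room-temperature CellTiter-Glo step.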

[4] = qHTS assay for small molecule disruptors of the mitochondrial membrane potential (AID 720635); note: potency is the fitted concentration of half-maximal effect
Summary of the method: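 HepG2 cells (2,000/well) attached overnight at 37C, then took compound for 1 hr at 37C, 5% CO2. Mito-MPS dye was added for 30 min; fluorescence was read at 490/535 nm (monomers) and 540/590 nm (aggregates).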

[5] = qHTS assay to test for compound auto fluorescence at 590 nm (red) in HepG2 cells (AID 720674)
Summary of the method: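 Compound auto-fluorescence is scored relative to Rose Bengal sodium, measured at 540/590 nm in live HepG2 cultures after 1 hr compound contact (37 C, 5% CO2).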

[6] = qHTS assay to test for compound auto fluorescence at 535 nm (green) in HepG2 cells (AID 720675)
[7] = qHTS assay to test for compound auto fluorescence at 460 nm (blue) in HEK293 cells (AID 720678)
Summary of the method: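 Intrinsic compound fluorescence is recorded in live HEK293 cultures after overnight incubation at 37C, 5% CO2, using excitation 405 nm and emission 460 nm. Values are referenced to triamterene.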

[8] = qHTS assay to test for compound auto fluorescence at 590 nm (red) in HEK293 cells (AID 720679)
Summary of the method: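 Red autofluorescence, HEK293 cells: 2,000 cells/well; attach 4-5 hr 37C; add 23 nL cpd or DMSO; incubate o/n 37C 5% CO2; read Ex540/Em590; Rose Bengal sodium reference.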

[9] = qHTS assay for small molecules that induce genotoxicity in human embryonic kidney cells expressing luciferase-tagged ATAD5 (AID 651632); note: nearly all actives have a fitted effect of over 15% in size; note: potency is the fitted concentration of half-maximal effect
Summary of the method: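 Increased luciferase signal from ATAD5-tagged reporter cells indicates DNA-damage-driven ATAD5 induction. HEK293T cells are treated for 16 hr at 37C before detection with Amplite.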

Compound | Potency [1] | Potency [2] | Potency [3] | Potency [4] | outcome [5] | outcome [6] | Potency [7] | outcome [8] | Potency [9] | fluorescence, % of fluorescein control [6] | fluorescence, % of triamterene [7] | fluorescence, % of fluorescent control [8]
CS(=O)(=O)c1ccc(C(=O)C2C(=O)CCCC2=O)c([N+](=O)[O-])c1 | inactive | inactive | inactive | 6.98 µM (active) | inactive | inactive | inactive | inactive |  |  |  | 
ClC1=C(Cl)C2(Cl)C3C(Cl)C(Cl)CC3C1(Cl)C2(Cl)Cl (centres undefined) | 54.3 µM (active) and 61.1 µM (active) | inactive | inactive | 7.67 µM (active) and 13.7 µM (active) |  | inactive | inactive | inactive |  |  |  | 
Cc1cc(N=Nc2ccccc2C)ccc1N |  | 48.6 µM (active) | 19.3 µM (active) and 15.4 µM (active) | 15.4 µM (active) and 30.6 µM (active) | inactive | inactive | inactive | inactive | 6.11 µM (active) and 6.86 µM (active) |  |  | 
CCCCCCCCCCCCBr |  | inactive |  | 27.3 µM (active) | inactive | inactive | inactive | inactive | inactive |  |  | 
CC(C)OC(=O)C(O)(c1ccc(Cl)cc1)c1ccc(Cl)cc1 |  | inactive |  | 24.3 µM (active) | inactive | inactive | inactive | inactive | inactive |  |  | 
Clc1ccc(CSC(Cn2ccnc2)c2ccc(Cl)cc2Cl)cc1 (centres undefined) |  | inactive | inactive |  |  |  |  |  | inactive | -0.0068% [at 18.6 µM] | -0.071% [at 18.6 µM] | 0.517% [at 18.6 µM]
CC1(c2ccc(Oc3ccccc3)cc2)OC(=O)N(Nc2ccccc2)C1=O (centres undefined) |  | inactive |  | 3.88 µM (active) |  | inactive | inactive | inactive | inactive |  |  | 
O=C(Nc1ccc2[nH]ccc2c1)c1cc2cc(F)ccc2n1Cc1cccc(F)c1 |  |  |  | 0.686 µM (active) | inactive | inactive | inactive | inactive | inactive |  |  | 
COC12CC[C@@]3(C[C@@H]1C(C)(O)C(C)(C)C)[C@H]1Cc4ccc(O)c5c4[C@@]3(CCN1CC1CC1)[C@H]2O5 (some centres undefined) | 54.1 µM (active) | 60.7 µM (active) | 54.1 µM (active) | 19.2 µM (active) |  | inactive | inactive | inactive |  |  |  | 
CN(C)C(=S)[S-].CN(C)C(=S)[S-].[Cu+2] | inactive | 0.836 µM (active) | inactive | 0.592 µM (active) |  |  |  |  |  | -0.0148% [at 18.6 µM] | -0.0228% [at 18.6 µM] | 0.0936% [at 18.6 µM]
COc1ccc(OC)c(CC(C)N)c1 (centres undefined) |  | inactive | inactive | inactive | inactive | inactive | inactive | inactive | inactive |  |  | 
ClC1=C(Cl)[C@]2(Cl)[C@H]3[C@H]([C@H]4C=C[C@H]3C4)[C@@]1(Cl)C2(Cl)Cl |  | inactive |  | 43.3 µM (active) | inactive | inactive | inactive | inactive | inactive |  |  | 
Nc1ccccc1C(=O)OC/C=C/c1ccccc1 |  | inactive |  | 19.4 µM (active) | inactive | inactive | inactive | inactive | inactive |  |  | 
Fc1cccc(Cl)c1CCl |  | inactive | inactive |  | inactive | inactive | inactive | inactive | inactive |  |  | 
CCOP(=S)(OCC)OC(Cl)C(Cl)(Cl)Cl (centres undefined) |  | inactive |  | 61.1 µM (active) |  | inactive | inactive | inactive | inactive |  |  | 
CCCCCCCCCCCCCCCC[N+](C)(C)C |  | inactive | inactive | 13.3 µM (active) and 10.5 µM (active) and 27.3 µM (active) | inactive | inactive | inactive | inactive | inactive |  |  | 

Compound | Potency [1] | Potency [2] | Potency [3] | Potency [4] | outcome [5] | outcome [6] | Potency [7] | outcome [8] | Potency [9] | fluorescence, % of fluorescein control [6] | fluorescence, % of triamterene [7] | fluorescence, % of fluorescent control [8]
C[C@@H]1CC[C@@]2(OC1)O[C@H]1[C@@H](O)[C@H]3[C@@H]4CC[C@H]5C[C@@H](O[C@@H]6O[C@H](CO)[C@H](O[C@@H]7O[C@H](CO)[C@@H](O)[C@H](O[C@@H]8OC[C@@H](O)[C@H](O)[C@H]8O)[C@H]7O[C@@H]7O[C@H](CO)[C@@H](O)[C@H](O[C@@H]8O[C@H](CO)[C@@H](O)[C@H](O)[C@H]8O)[C@H]7O)[C@H](O)[C@H]6O)[C@H](O)C[C@]5(C)[C@H]4CC[C@]3(C)[C@H]1[C@@H]2C | 23 µM (active) | 64.9 µM (active) | 18.3 µM (active) | 4.59 µM (active) | inactive | inactive | inactive | inactive |  |  |  | 
O=C/C(Cl)=C(/Cl)C(=O)O | inactive | inactive | 61.1 µM (active) | 24.3 µM (active) and 38.6 µM (active) | inactive | inactive | inactive | inactive |  |  |  | 
Oc1ccc(C(=C(Cl)Cl)c2ccc(O)cc2)cc1 |  | inactive |  | 17.2 µM (active) | inactive | inactive | inactive | inactive | inactive |  |  | 
ClC1=C(Cl)C2(Cl)C3C(Cl)C=CC3C1(Cl)C2(Cl)Cl (centres undefined) | 68.9 µM (active) and 54.5 µM (active) | inactive | inactive | 27.4 µM (active) and 54.5 µM (active) | inactive | inactive | inactive | inactive |  |  |  | 
CC(C)N1C(=O)N(c2ccccc2)CSC1=NC(C)(C)C |  | inactive | 15.4 µM (active) | 38.6 µM (active) | inactive | inactive | inactive | inactive | inactive |  |  | 
CN(C)S(=O)(=O)N(SC(F)(Cl)Cl)c1ccccc1 |  |  | 61.1 µM (active) | 4.86 µM (active) | inactive | inactive | inactive | inactive | inactive |  |  | 
[Hg+2].[I-].[I-] | 61.1 µM (active) | 61.1 µM (active) | 48.6 µM (active) | 17.2 µM (active) | inactive | inactive | inactive | inactive |  |  |  | 
CCN(CC)C(=S)[S-].CCN(CC)C(=S)[S-].[Zn+2] | 4.29 µM (active) | 15.2 µM (active) | inactive | 3.41 µM (active) |  | inactive | inactive | inactive |  |  |  | 
CCCCCCCCc1ccc(O)cc1 | 12.3 µM (active) | inactive | 15.4 µM (active) | 4.89 µM (active) | inactive | inactive | inactive | inactive |  |  |  | 
S=C=Nc1cccc2ccccc12 | 48.1 µM (active) | inactive | 48.1 µM (active) | 17.1 µM (active) | inactive | inactive | inactive | inactive |  |  |  | 
CCCN(CCC)c1c([N+](=O)[O-])cc(S(N)(=O)=O)cc1[N+](=O)[O-] |  | 54.5 µM (active) | 32.7 µM (active) | 3.67 µM (active) | inactive | inactive | inactive | inactive | inactive |  |  | 
COP(=S)(OC)Oc1cc(Cl)c(Br)cc1Cl | inactive | inactive | 54.5 µM (active) | 6.86 µM (active) | inactive | inactive | inactive | inactive |  |  |  | 
Fc1ccc(Oc2ccnc3cc(Cl)cc(Cl)c23)cc1 |  | inactive |  | 30.6 µM (active) | inactive | inactive | inactive | inactive | inactive |  |  | 
CC1(C)CC/C(=C/c2ccc(Cl)cc2)C1(O)Cn1cncn1 (centres undefined) |  | inactive | inactive |  |  | inactive | inactive | inactive | inactive |  |  | 
N#CCCC(Br)(C#N)CBr (centres undefined) | inactive |  |  | 61.1 µM (active) | inactive | inactive | inactive | inactive |  |  |  | 
